The values below come from PubChem BioAssay (NCI).

Test systems include T-47D breast; BT-549 breast; MDA-MB-435 melanoma; SW-620 colon; MCF7 breast; HCT-116 colon; HCC-2998 colon; KM12 colon.
What all share (experiment): NCI-60 one-dose screen, 48 h (100 = growth as untreated, 0 = no growth, -100 = all killed)
Settings in all cases: 10 µM unless noted

This is part of a sample that, as a whole, favours compounds with a hit. Of some 83,000 tested, about 20% had one in any assay.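 Percent growth is the endpoint: 0 to 100 indicates growth inhibition (40 means 60% inhibition), 0 means no net growth, and negative values indicate cell death.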 Unmarked numbers belong to inactive results. Active and inactive are the calls of the source. The calls were made as follows: active = growth percent below 10; inactive = the rest.

For `O=c1scc(-c2ccc(C(F)(F)F)cc2)s1`, the growth with T-47D breast is 95.6%; in the assay with BT-549 breast, 88.3%; in the assay on MDA-MB-435 melanoma, 87.5%; in the assay with SW-620 colon, 96.8%; in the assay with MCF7 breast, 64.9%; in the assay with HCT-116 colon it was 100%. Moreover, the growth with HCC-2998 colon is 76.7%; with KM12 colon, 109%.
Take `CCc1ncnc2c1ccn2C(C)c1ccc(OC)c(F)c1` (configuration not stated): the growth in the assay with T-47D breast is 36.1%; in the assay with BT-549 breast it was 52.4%; in the assay with MDA-MB-435 melanoma it was 6.71% (active); in the assay on SW-620 colon, 27.7%; in the assay with MCF7 breast it was 33.4%; with HCT-116 colon, 18.8%. For the same compound, the values for the growth in the assay on HCC-2998 colon and in the assay with KM12 colon were 56.6% and 27.8%, respectively.
Take `COc1cc2oc(-c3cccc(NC(=O)c4ccccc4)c3)cc(=O)c2c(OC)c1OC`: the growth in the assay with T-47D breast is 50.2%; with BT-549 breast, 74.1%; in the assay with MDA-MB-435 melanoma, 80.7%; in the assay on SW-620 colon, 91.5%; in the assay with MCF7 breast it was 77.3%; in the assay on HCT-116 colon, 67.7%. The growth in the assay with HCC-2998 colon was 87.8%; in the assay with KM12 colon, 64.4%.
Turning to `C#CCOc1ccc2ncnc(Nc3ccc(NC(=O)C=C)cc3)c2c1`, the growth with T-47D breast is 4.07% (active); in the assay with BT-549 breast, -28.7% (active); in the assay with MDA-MB-435 melanoma, -18.9% (active); in the assay on SW-620 colon, -45.8% (active); in the assay on MCF7 breast it was -10.4% (active); with HCT-116 colon, -79.9% (active). For the same compound, the growth is 82.2% with HCC-2998 colon and 8.91% (active) in the assay on KM12 colon.
For the compound `C#CCOc1cccc(Nc2ncnc3ccc(NC(=O)C=C)cc23)c1`, the growth was 39% in the assay with T-47D breast; 19.5% with BT-549 breast; 43.8% with MDA-MB-435 melanoma; 55.9% in the assay with SW-620 colon; 47.6% with MCF7 breast; 32.8% with HCT-116 colon. The growth in the assay with HCC-2998 colon is 84.6%; with KM12 colon it was 60.4%.
On to `CCOCCNC1=C(Cl)C(=O)c2ccccc2C1=O`, for which the growth in the assay with T-47D breast is 90.8%; with BT-549 breast, 107%; with MDA-MB-435 melanoma it was 104%; in the assay with SW-620 colon it was 110%; in the assay on MCF7 breast, 69.1%; in the assay with HCT-116 colon it was 88.1%. Moreover, the figures for the growth with HCC-2998 colon and in the assay on KM12 colon were 112% and 91.4%, respectively.
In the case of `C/C(Cc1ccc(Cl)cc1)=C(\c1ccc(O)cc1)c1ccc(Cl)cc1`, the growth was 82.1% in the assay on T-47D breast; 98.1% with BT-549 breast; 93% in the assay on MDA-MB-435 melanoma; 95.4% in the assay with SW-620 colon; 102% in the assay with MCF7 breast; 71.6% in the assay on HCT-116 colon. For the same compound, the growth in the assay on HCC-2998 colon is 91.9%; with KM12 colon, 88.6%.
Take `C=CCc1c(O)c(C(=O)/C=C/c2ccccc2)c(OC)c2ccoc12`: the growth with T-47D breast is 41.3%; with BT-549 breast, 34.3%; in the assay on MDA-MB-435 melanoma, 26.4%; with SW-620 colon, 39.9%; in the assay with MCF7 breast, 16.1%; with HCT-116 colon, 22.9%. Further, the growth was 50.4% in the assay on HCC-2998 colon and 45.2% in the assay with KM12 colon.
For `COC1/C=C/OC2(C)Oc3c(C)c(O)c4c(O)c(c(/C=N/Nc5ccc([N+](=O)[O-])cc5[N+](=O)[O-])c(O)c4c3C2=O)NC(=O)C(C)=C/C=C/C(C)C(O)C(C)C(O)C(C)C(OC(C)=O)C1C` (configuration not stated), the growth was -31.2% (active) with T-47D breast; 13.7% in the assay on BT-549 breast; 3.5% (active) with MDA-MB-435 melanoma; -41.2% (active) in the assay on SW-620 colon; 36.6% with MCF7 breast; -46.7% (active) in the assay with HCT-116 colon. Further, the growth in the assay on HCC-2998 colon was -14.1% (active); in the assay on KM12 colon it was 9.93% (active).
For the compound `O=C(O)CCCN1C(=O)/C(=C/c2cn(-c3ccccc3)nc2-c2ccc([N+](=O)[O-])cc2)SC1=S`, the growth is 61.6% in the assay on T-47D breast; 55.1% in the assay with BT-549 breast; 48.6% with MDA-MB-435 melanoma; 65.7% in the assay with SW-620 colon; 52.3% in the assay with MCF7 breast; 36.9% in the assay on HCT-116 colon. For the same compound, the growth in the assay on HCC-2998 colon is 64.6%; in the assay with KM12 colon, 54.1%.
In the case of `O=C(CN1C(=O)NC2NC(=O)NC21)N/N=C/c1ccccc1[N+](=O)[O-]` (configuration not stated), the growth was 104% with T-47D breast; 97.9% with BT-549 breast; 104% in the assay with MDA-MB-435 melanoma; 105% in the assay with SW-620 colon; 85.1% in the assay on MCF7 breast; 107% with HCT-116 colon. Also, the results for the growth in the assay with HCC-2998 colon and in the assay with KM12 colon were 118% and 104%, respectively.
For `COc1cc2c(cc1OCCCN1CCN(CCCOc3cc4c(cc3OC)C(=O)N3CC(F)(F)C[C@H]3C=N4)CC1)N=C[C@@H]1CC(F)(F)CN1C2=O`, the growth in the assay on T-47D breast was 34.5%; with BT-549 breast it was -7.9% (active); with MDA-MB-435 melanoma, 69%; in the assay on SW-620 colon, -0.878% (active); in the assay with MCF7 breast, 25.5%; in the assay on HCT-116 colon, 62%. The values for the growth with HCC-2998 colon and in the assay on KM12 colon were 60.5% and 62.3%, respectively.
With `CCO/C=N/C1=C(C#N)C(c2ccc(Cl)cc2)c2sc3c(F)cccc3c2O1` (configuration not stated), the growth in the assay on T-47D breast was 54.8%; with BT-549 breast, 68.8%; in the assay with MDA-MB-435 melanoma, -30.4% (active); in the assay on SW-620 colon, 35.5%; with MCF7 breast, 26%; in the assay with HCT-116 colon it was 54.2%. Moreover, the results for the growth with HCC-2998 colon and in the assay on KM12 colon were 84.2% and 42.2%, respectively.
As to `O=C(Nc1cccc(-c2ccc(Cl)c(C(F)(F)F)c2)c1)C1CCN(Cc2cccc3cccnc23)CC1`, the growth was -55.8% (active) with T-47D breast; 63.5% with BT-549 breast; -83.7% (active) in the assay on MDA-MB-435 melanoma; -83% (active) in the assay with SW-620 colon; -89.9% (active) in the assay on MCF7 breast; -75% (active) with HCT-116 colon. Also, the growth with HCC-2998 colon is -83.5% (active); with KM12 colon, -27.4% (active).
